Compound activity as filed in PubChem.
AmpC detergent – AmpC beta-lactamase inhibition with detergent present; Potency, µM (titrated, usually from 114 µM), without a hit: at the highest dose activity change, negative = inhibition, usual class: inhibitors; 0.041% of 370,000 active; AmpC hydrolysis of nitrocefin, absorbance 480 nm, 0.01% Triton; AID 485294; P00811;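 further: potency means the concentration at half of the fitted maximal effect; 0% = no-compound wells and -100% = no-enzyme wells; nearly all actives have a fitted effect of over 25% in size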
Target sequence (P00811 whole entry, looked up): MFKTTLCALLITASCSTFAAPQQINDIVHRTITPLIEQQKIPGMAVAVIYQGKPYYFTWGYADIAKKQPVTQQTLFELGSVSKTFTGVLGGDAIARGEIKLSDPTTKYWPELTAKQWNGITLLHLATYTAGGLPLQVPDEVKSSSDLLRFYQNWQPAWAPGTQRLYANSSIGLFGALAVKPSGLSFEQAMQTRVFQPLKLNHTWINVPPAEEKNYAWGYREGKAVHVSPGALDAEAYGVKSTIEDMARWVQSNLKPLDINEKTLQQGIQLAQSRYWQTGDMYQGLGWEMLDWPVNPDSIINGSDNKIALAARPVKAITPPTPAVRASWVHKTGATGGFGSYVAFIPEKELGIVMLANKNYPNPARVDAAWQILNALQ
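AmpC (5.3 nM in the dispensed reagent) in 20 mM phosphate pH 7.0 with 0.01% (detergent screen) or 0.0001% Triton X-100 was preincubated with compounds for 15 min at room temperature. Nitrocefin was then added from an 800 uM solution, and hydrolysis was followed at 480 nm.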
CHX counter – counter-screen hit for Shiga toxin inhibitors, cycloheximide; cell reporter, cycloheximide protein synthesis inhibition counterscreen; 12% of 300,000 active; max response, %; in the data active means max response mostly above about 13%, no sharp cut-off; inactive means mostly below about 14%; further: read at 38.3 µM for the half of the compounds with a filed dose; 0% is about no effect
AMA1-RON2 inh – AMA1-RON2 (P. falciparum) interaction inhibition. AlphaScreen AMA1-biotinylated RON2 peptide binding. Potency, µM (highest dose often 58.2 µM), for the others: top-dose activity change, negative = inhibition, most hits filed as inhibitors. 0.2% of 360,000 active;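 further: potency means the concentration at half of the fitted maximal effect; 0% = vehicle wells and -100% = peptide control; nearly all actives have a fitted effect of over 45% in size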
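AMA1 (3D7) with his tag at 25 nM final met compounds first, then biotinylated RON2 peptide at 25 nM; detection used donor plus acceptor beads, 10 µg/mL apiece, read by AlphaScreen after 30 min at room temperature.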
Shiga toxin inh – blocks Shiga toxin action in Vero cells | 9.2% of 290,000 active | Vero cells, Shiga toxin protein synthesis inhibition reporter | inhibition, % at 38.7 µM; in the data active means inhibition mostly above about 28%, no sharp cut-off; inactive means mostly below about 43%; further: 0% is about no effect
SARS PLpro yeast – blocks SARS-CoV papain-like protease in a yeast assay; S. cerevisiae expressing SARS-CoV PLpro, growth rescue; 0.19% of 330,000 active; Potency, µM (doses to about 32.9 µM), for the others: at the highest dose activity, positive = growth rescue, usual class: activators; calls by dose curve; further: potency means the concentration at half of the fitted maximal effect; 0% is about no effect; nearly all actives have a fitted effect of over 55% in size
AmpC no deterg – blocks E. coli AmpC beta-lactamase in detergent-free assay. Potency, µM (titrated, usually from 57.1 µM), for inactives: at the highest dose activity change, negative = inhibition, most hits filed as inhibitors. AmpC nitrocefin hydrolysis, absorbance 480 nm, 0.0001% Triton. 0.52% of 330,000 active. AID 485341. P00811;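 further: potency means the concentration at half of the fitted maximal effect; plate controls were no compound for no effect and no enzyme for full effect; nearly all actives have a fitted effect of over 20% in size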
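AmpC (5.3 nM in the dispensed reagent) in 20 mM phosphate pH 7.0 with 0.01% (detergent screen) or 0.0001% Triton X-100 was preincubated with compounds for 15 min at room temperature. Nitrocefin was then added from an 800 uM solution, and hydrolysis was followed at 480 nm.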
An asterisk follows results filed as active; ? = inconclusive; nt = not tested or not shown; [ ] = dose if it differs, or a comment. Shown is part of a subset that was picked to be rich in hits. Unless noted, the call rests on the fitted dose curve; in most records, active means well fitted curve in the direction sought with a large enough effect; inconclusive means small, poorly fitted or top-dose-only effect, or another doubt; inactive means no such curve, though single readings can be large; an effect the other way counts as inactive or inconclusive.

SMILES	AmpC detergent	CHX counter	AMA1-RON2 inh	Shiga toxin inh	SARS PLpro yeast	AmpC no deterg
CC(C)(C)CN1CCN(CC#Cc2ccccc2)CC1CCO (centres undefined)	4%	17*	2%	34	7%	69%
CCN(CC)S(=O)(=O)c1ccc(C(=O)OCC(=O)NC2CCCC2)cc1	3%	-1	-4%	-5	1%	20%
O=c1[nH]c(Cc2ccccc2Cl)nc2ccccc12	-8%	8	17%	-3	2%	-17%
C/C=C(\C)c1nnc(NC(=O)OCC)s1	-1%	15*	27%	42*	-5%	-6%
O=C(CSc1nc2ncccc2[nH]1)NCc1ccccc1	6%	16*	-4%	6	1%	-12%
NC(=S)N/N=C/c1ccc(C23CC4CC(CC(C4)C2)C3)cc1	?	22*	89%	79*	?	-44%
Cc1[nH]ccc(=O)c1OCc1ccc(Cl)cc1	3%	-3	-6%	4	2%	-12%
COc1cccc(-c2csc(N3CCN(C(=O)Nc4ccccc4Cl)CC3)n2)c1	4%	9.5*	-5%	50	-2%	-1%
Cc1ccc(-c2nnc(-c3cc(C)on3)o2)cc1	3%	39*	1%	59*	1%	-7%
COc1ccc(NC(=S)Nc2ccc(F)cc2)cc1	-4%	1	2%	-6	0%	-8%
Oc1cccc2ccc(N3CCOCC3)nc12	-2%	25*	-2%	28	-1%	-7%
O=C(Oc1c(CN2CCOCC2)cc(Cl)c2cccnc12)c1ccccc1Br	-1%	2	-72%	6	0%	12%
COC(=O)c1ccc(NC(=O)c2ccc(NC(=O)C3CCCO3)cc2)cc1 (centres undefined)	6%	7	-6%	-13	-2%	-15%
COc1ccc(-c2nc(SCc3ccccc3)n(C(=O)c3ccco3)n2)cc1	-12%	26*	-2%	11	-2%	-6%
CCOC(=O)c1ccc(NC(=O)C2CCCO2)cc1 (centres undefined)	-4%	32*	28%	55*	-12%	0%
Oc1oc(-c2ccc(Br)cc2)nc1/C=N/c1ccccn1	-12%	54*	3%	120*	0%	-13%
CC(C(N)=O)N1CC(c2ccccc2)CC1=O (centres undefined)	1%	1	6%	-23	-1%	-12%
CCc1ccccc1N(C)S(=O)(=O)c1ccc2[nH]cc(C(=O)N3CCc4ccccc43)c(=O)c2c1	?	-6	-2%	-9	-11%	-34%
CN(C)c1ccc(NC(=O)Nc2csc3ccccc23)cc1	4%	44*	-27%	76*	-1%	-49%
COc1ccc(N2CCN(C(=O)COC(=O)c3ccc(Cl)nc3)CC2)cc1	3%	nt	14%	nt	-2%	0%
COc1ccc(CCNC(=O)Nc2ccc3c(c2)OCO3)cc1OC	-3%	6	-8%	11	0%	-14%
COc1ccc2c(c1)-c1nc(NC(=O)c3cccs3)sc1CC2	0%	24*	6%	75*	-38%	-27%
COCCCNc1oc(-c2ccccc2Cl)nc1C#N	1%	15*	-6%	52	0%	5%
CCC(=O)Nc1c(C(=O)Nc2cccc(OC)c2)oc2ccccc12	-3%	18*	0%	37	0%	-15%
COc1ccccc1CNc1nc(C)c(C(C)=O)s1	-2%	43*	-7%	61*	1%	-13%
SMILES	AmpC detergent	CHX counter	AMA1-RON2 inh	Shiga toxin inh	SARS PLpro yeast	AmpC no deterg
CC(C)Oc1nnnn1-c1ccccc1	-12%	-3	-6%	9	0%	22%
O=C(N=Nc1c(O)[nH]c2ccc([N+](=O)[O-])cc12)c1ccccc1Cl	?	-2	5%	10	0%	-29%
O=C(CCSc1ccccc1)NCCN1CCOCC1	-13%	11	-3%	11	-2%	-8%
O=C(NCc1ccccc1)C1CCN(S(=O)(=O)c2cccc3cccnc23)CC1	?	-1	1%	13	-1%	-6%
CCOC(=O)c1ccc(N2C(=O)C3CC=CCC3C2=O)cc1 (centres undefined)	1%	19*	3%	21	-5%	-9%
Cc1c(C(=O)NC(c2ccccn2)C(F)(F)F)oc2c(F)cccc12 (centres undefined)	-5%	-2	0%	-15	3%	-13%
COc1cc(C(=O)NC2=NCCS2)cc(OC)c1OC	?	-3	5%	14	-2%[6.58 µM]	-10%
CCCCc1nc2cc(C(=O)N3CCN(c4nc(C)cnc4C)CC3)ccc2o1	-12%	47*	1%	70*	-2%	157%
COc1ccc(-c2cc(C(=O)NCc3cccs3)no2)cc1	-1%	23*	-3%	60*	0%	-20%
O=C(CCc1nnc(CCCCc2ccccc2)o1)N(CCO)Cc1ccccc1	-1%	-2	-12%	1	1%	159%
Cc1c(Cl)cccc1NC(=S)NCCc1ccc(Cl)cc1	-11%	24	89%	48	-4%	-29%
CC(=O)Nc1ccc(/C=C/c2nc(-c3ccccc3O)n(-c3ccccc3)n2)cc1	21%	nt	nt	nt	nt	nt
O=C(c1ccccc1)c1ccccc1C(=O)N1CCCC1	0%	-3	21%	3	nt	nt
COCCCNc1nc(-c2ccncc2)nc2ccccc12	0%	-3	12%	-2	-5%	-13%
CN1CCN(CC(=O)Nc2nc(-c3ccccc3)cs2)CC1	-5%	9	30%	0	-1%	1%
CCOc1ccc(NC(=O)c2sc(-n3nc(C)c(Cc4ccc(Cl)cc4)c3C)nc2C)cc1	-6%	nt	nt	nt	nt	nt
CCOC(=O)c1[nH]c2ccc(F)cc2c1NC(=O)c1ccccc1C(=O)O	-13%	43*	0%	96*	-1%	-1%
c1ccc(-c2csc(-c3ccc(-c4csnn4)cc3)n2)cc1	2%	7	5%	17	0%	-17%
Cc1cccc(-n2c(C)cc(C)c(C#N)c2=O)c1	-3%	17*	-5%	88*	0%	110%
CCCNC(=O)c1ccc2c(c1)ncn2-c1ccccc1OC	2%	12*	0%	20	1%	-20%
O=C(NNc1c(F)c(F)cc(F)c1F)c1cc2ccccc2oc1=O	-15%	50*	5%	112*	-4%	-30%
N/C(=N\OC(=O)c1ccccc1)c1ccn[nH]1	-8%	25*	-2%	49*	-4%	-12%
